A selection: hits, their analogues and other compounds. The true share with any hit is near 2.2%.
hiPSC survival = increases survival of single human iPS cells; hiPSC single-cell survival, ATPlite luminescence; 100% = ROCK inhibitor wells, 0% = DMSO; survival enhancement, % at 20 µM; 0.044% of 360,000 active; AID 602274; in the data active = survival enhancement above about 18%;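 note: cells exposed to compounds for 16 hours before the ATP read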
KKLEB tox = counter-screen for CF NF-kB inhibitors: cytotoxicity; KKLEB CF airway cells viability, ATPlite luminescence, overnight; stronger effect = lower value; cells stimulated with P. aeruginosa culture filtrate; activity change (cytotoxicity), % at 5 µM; 0.36% of 360,000 active;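 active = corrected activity change at or below -50% at 5 µM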
C8 TRAIL sens = caspase-8 TRAIL sensitization; 1% of 360,000 active; NB7+C8 cells + TRAIL, ATPlite viability luminescence; inhibition (viability loss, TRAIL sensitization), % at 10 µM; AID 624354;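 active = compounds causing at least 50% loss of cell viability in the single-dose screen, relative to plate controls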
CF NFkB inh = cystic fibrosis NF-kB activation inhibition. KKLEB NF-kB-GFP reporter, PAF-induced, GFP fluorescence overnight. inhibition, % at 5 µM. 0.86% of 360,000 active;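 active = at least 50% inhibition at 5 µM, scaled per plate between neutral and stimulator controls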;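 note: PAF is a Pseudomonas aeruginosa culture filtrate used as stimulus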
PPC-1+TRAIL kill = kills PPC-1 cancer cells in the presence of TRAIL. PPC-1 cells + TRAIL, ATPLite viability luminescence. cell killing (% activity), % at 4 µM or 5 µM. 0.41% of 220,000 active. AID 1443;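 active = cell killing above 50% in the first pass at 4 µM, then a duplicate retest at 5 µM averaging 50% or more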
HIF-2a inh = blocks HIF-2a reporter activity | 786-0 RCC cells HIF-2a reporter, luciferase luminescence, overnight | inhibition, % at 18.8 µM | 0.72% of 360,000 active | AID 624352;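 active = inhibition of the luminescence signal of 40% or more relative to plate controls, in a single-dose primary screen at 18.75 µM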
Mdm2-MdmX confirm = Mdm2/MdmX (human) interaction inhibition, confirmed; shares compounds with HIF-2a inh; SaOS-2 split-luciferase Mdm2/MdmX complementation, luminescence; inhibition, % at 8 µM; 99% of 740 active; AID 504601;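 active = mean inhibition of the luminescence signal across two replicates at or above 26 percent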
Target sequence (O15151 whole entry, looked up): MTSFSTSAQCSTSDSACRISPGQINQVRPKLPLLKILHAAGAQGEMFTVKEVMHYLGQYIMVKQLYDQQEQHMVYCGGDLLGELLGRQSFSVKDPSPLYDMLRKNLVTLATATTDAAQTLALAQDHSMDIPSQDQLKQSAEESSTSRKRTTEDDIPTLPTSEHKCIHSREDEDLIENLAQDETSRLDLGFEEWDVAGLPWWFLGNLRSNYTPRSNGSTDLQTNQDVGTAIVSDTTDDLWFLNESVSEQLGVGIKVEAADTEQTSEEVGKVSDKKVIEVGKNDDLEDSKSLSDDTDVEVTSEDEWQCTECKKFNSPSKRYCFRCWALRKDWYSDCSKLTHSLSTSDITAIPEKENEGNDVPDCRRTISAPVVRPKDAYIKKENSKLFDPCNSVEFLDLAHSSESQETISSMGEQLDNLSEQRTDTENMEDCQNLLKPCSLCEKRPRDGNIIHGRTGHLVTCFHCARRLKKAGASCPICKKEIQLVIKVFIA
Target sequence (Q00987 whole entry, looked up): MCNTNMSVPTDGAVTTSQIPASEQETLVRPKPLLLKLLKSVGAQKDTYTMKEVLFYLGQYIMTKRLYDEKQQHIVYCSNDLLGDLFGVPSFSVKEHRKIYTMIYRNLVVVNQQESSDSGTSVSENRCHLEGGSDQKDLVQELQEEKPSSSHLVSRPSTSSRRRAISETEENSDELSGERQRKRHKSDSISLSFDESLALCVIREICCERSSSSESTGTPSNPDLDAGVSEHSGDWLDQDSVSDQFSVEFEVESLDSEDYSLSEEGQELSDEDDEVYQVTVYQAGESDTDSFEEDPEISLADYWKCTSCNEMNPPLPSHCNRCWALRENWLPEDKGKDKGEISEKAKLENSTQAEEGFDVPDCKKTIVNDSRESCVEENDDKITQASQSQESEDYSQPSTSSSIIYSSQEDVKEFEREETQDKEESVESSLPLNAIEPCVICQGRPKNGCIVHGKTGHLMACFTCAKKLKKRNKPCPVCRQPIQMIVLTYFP
HIF-2a conf = confirmation of HIF-2a inhibitors | shares compounds with HIF-2a inh | 786-0 RCC cells, HIF-2a luciferase reporter luminescence, overnight | inhibition, % at 18.8 µM | 56% of 1,800 active;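 active = mean inhibition across four replicates of at least 40 percent at the single tested concentration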
HIF-1a counter = HIF-1a inhibition counter-screen for HIF-2a hits; shares compounds with HIF-2a inh; MiaPaCa-2 HIF-1a luciferase reporter, desferoxamine, overnight; inhibition, % at 18.8 µM; 72% of 1,800 active; AID 651589;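 active = mean inhibition of the reporter signal across four replicates at the single tested dose of 50% or more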
Hits are given with their value; – = inactive; · = no result given.

SMILES	hiPSC survival	KKLEB tox	C8 TRAIL sens	CF NFkB inh	PPC-1+TRAIL kill	HIF-2a inh	HIF-2a conf	HIF-1a counter	others
CCOC(=O)c1c(SCCN2CCCC2)n(-c2ccccc2)c(=S)n(-c2ccccc2)c1=O	–	–	–	–	·	77.5	93.2	102.0
C=C1[C@@H](O)[C@H](Cc2ccccc2)N(Cc2ccccc2Br)S1(=O)=O	–	-93	–	85	·	71	55	106
Cc1cccc(CNc2ncnc3ccc(-c4ccc5c(c4)OCCO5)cc23)c1	–	–	–	–	·	–	·	·
CCOC(=O)c1ccc(-c2ccc(N3C(c4ccsc4)=Cc4ccc(F)cc4C3c3c[nH]c4ccc(C#N)cc34)cc2)cc1F (configuration not stated)	–	·	–	·	·	71	47	–
O=C(Nc1cccc(C(=O)O)c1)Nc1ccc2c(c1)OCO2	–	–	–	–	·	83	·	·	Mdm2-MdmX confirm=64
O=C1C2C3C=CC(O3)C2C(=O)N1N=Cc1cccc2ccccc12 (configuration not stated)	–	–	–	–	·	–	·	·
Cc1ccccc1N(C(=O)c1snc(C(N)=O)c1N)C(C(=O)NCc1ccccc1)c1ccc(O)cc1 (configuration not stated)	–	–	–	–	·	–	·	·
O=c1c(Cl)c(Cl)cnn1Cc1nnc(-c2ccc(Cl)cc2)o1	–	-82	–	80	–	94	–	105
Cn1nnnc1Sc1ncnc2scc(-c3ccc(C(F)(F)F)cc3)c12	–	-59	–	72	·	94	98	102	Mdm2-MdmX confirm=100
C/C(=N\Nc1ccc(Cl)c(C(=O)O)c1)c1ccccn1	–	–	–	–	–	–	·	·
O=C(CCCc1ccccc1)Nc1cccc(C(=O)O)c1	–	–	–	–	–	54.5	58.9	–
CCN1CCCC1CNC(=O)c1[nH]c2ccc(OC)cc2c1C (configuration not stated)	–	–	–	–	·	–	·	·
CC1CCc2c(sc(NC(=O)CSc3ncn[nH]3)c2C#N)C1 (configuration not stated)	–	–	–	–	–	91	95	90
OCCCNc1cc(-c2ccnc(Nc3cccc(Cl)c3)n2)ccn1	–	–	–	86.5	–	–	·	·	Mdm2-MdmX confirm=103.0
CCOC(=O)Cc1csc(NC(=S)NC(=O)c2ccc(Cl)cc2)n1	–	–	51	–	–	95	98	97
Fc1ccc(F)c(C2=NNC(=Nc3ccccc3F)SC2)c1	–	–	–	–	–	–	·	·
Cc1sc2ncnc(N3CCC(C(=O)Nc4cc(S(C)(=O)=O)ccc4Cl)CC3)c2c1C	–	–	–	–	·	41.4	–	73.9
COc1ccc(Nc2oc(COc3ccc(Cl)cc3)nc2C#N)cc1	–	–	–	–	–	50	–	51
CN1CCN(S(=O)(=O)c2ccc(Cl)s2)CC1	–	–	–	–	·	–	·	·
CC(=O)c1ccc(NC(=S)NC(C)c2ccc(Cl)cc2Cl)cc1 (configuration not stated)	–	–	–	–	–	–	·	·
Cc1cc(Cl)n2c(nc3cc(F)c(F)cc32)c1C#N	–	-69.3	74.0	89.4	–	94.8	58.2	100.2
CSc1ccccc1-c1nnc(-c2ccc(Cl)cc2Cl)o1	–	–	–	–	–	–	·	·
COc1ccc(S(=O)(=O)N2CCCCCC2)cc1NC(=O)CN1C(=O)NC(C)(c2ccccc2)C1=O (configuration not stated)	–	–	–	–	·	–	·	·
CCCCNC(=O)C1(C)CCN1C(=O)c1cc(OC)ccc1Br (configuration not stated)	–	–	–	–	·	–	·	·
COCc1c(Br)c(C)nc2sc3c(=O)[nH]nnc3c12	–	–	–	–	·	–	·	·
SMILES	hiPSC survival	KKLEB tox	C8 TRAIL sens	CF NFkB inh	PPC-1+TRAIL kill	HIF-2a inh	HIF-2a conf	HIF-1a counter	others
CCN(CC)c1ccc(/C=N/NC(=O)c2ccc3nc[nH]c3c2)c(O)c1	–	–	–	–	–	–	·	·	Mdm2-MdmX confirm=82
Nc1ccc(-c2cc3ccccc3oc2=O)cc1	–	–	–	–	·	88	98	84
Cc1c(O)ccc(C(=O)CN2CCN(c3ccc(F)cc3)CC2)c1O	–	–	–	–	·	–	·	·
CC(=O)Nc1cccc(-c2ccnc3c2CC(C)(C(=O)NCc2ccc(N(C)C)cc2)O3)c1 (configuration not stated)	–	–	–	–	·	–	·	·
O=C(N/N=C/c1cc2c(cc1Br)OCO2)c1ccccn1	–	–	–	–	–	–	·	·
CSc1ccc(C(=O)C2CCCN(C(=O)CCc3c(C)nn(C)c3C)C2)cc1 (configuration not stated)	–	–	–	–	·	–	·	·
O=C(O)CCn1cc(/C=C/C(=O)c2ccc(Cl)cc2)c(-c2ccc(Br)cc2)n1	–	–	–	–	–	54	–	–
O=C(Cc1ccc(-c2ccccc2)cc1)Nc1ccccn1	–	–	–	–	·	–	·	·
Oc1[nH]c2ccccc2c1N=Nc1ccccn1	–	–	–	–	·	–	·	·
COc1cc2ncnc(NCc3ccc(C)o3)c2cc1OC	–	–	–	–	–	–	·	·
CCC(=O)NC(=S)Nc1ccc(NC(=O)c2cc3ccccc3o2)c(OC)c1	–	–	–	–	–	–	·	·
COc1ccc(-c2csc3ncnc(N4CCN(S(=O)(=O)c5cccc(C(F)(F)F)c5)CC4)c23)cc1	–	–	–	–	·	–	·	·
CC(C)CN1C(=O)NC(NS(=O)(=O)c2ccc(N)cc2)(C(F)(F)F)C1=O (configuration not stated)	–	–	–	–	–	–	·	·
COCCN(C(=O)COC(=O)Cc1coc2cc3c(cc12)CCC3)c1c(N)n(Cc2ccccc2)c(=O)[nH]c1=O	–	–	–	–	·	–	·	·
CC(C)Cn1c([N+](=O)[O-])nc2c1c(=O)[nH]c(=O)n2C	–	–	–	–	–	–	·	·
COc1ccc(Nc2cc(C)nc3ccc(OC)cc23)cc1	–	–	–	–	·	42	–	57
COc1ccc(NC(=O)CCSc2nc(C)cs2)cc1	–	–	–	–	·	–	·	·
Cc1ccc2nc(NC(=O)CCCC(=O)O)sc2c1	–	–	–	–	–	83	95	90
COc1ccc(NC(=O)Nc2nnc(-c3ccco3)s2)cc1	–	–	–	–	–	–	·	·
Cc1cc(C(=O)CCC(=O)N(C)CC(=O)Nc2ccc(OC(F)(F)F)cc2)c(C)s1	–	–	–	–	·	–	·	·
O=S(=O)(c1ccc(F)cc1)c1snnc1-c1ccccc1	–	–	–	–	–	41	–	–
COc1ccc(-c2ccc(OC)c([C@H]3[C@H]4C=CC[C@@H](C)[C@@H]4C(=O)N3Cc3ccccc3)c2)cc1OC	–	–	–	–	–	–	·	·
N#Cc1c(NC(=O)CCCC(=O)O)sc2c1CCCCC2	–	–	–	–	–	63	67	–

Screens (PubChem BioAssay)
